Vaccinia mCherry = vaccinia inhibition (mCherry reporter) | Vaccinia virus mCherry reporter infection, fluorescence | Potency, µM (series often up to 36.5 µM), inactives show at the highest dose activity change, negative = inhibition, actives largely listed as inhibitors | hit rate 0.63% among 310,000; calls by dose curve; tested in A549 cells; further: on the % scale 0 is the no-effect control and ±100 the full control effect; nearly all actives have a fitted effect of over 35% in size
AmpC no deterg = inhibitors of E. coli AmpC beta-lactamase without detergent. P00811. AmpC nitrocefin hydrolysis, absorbance 480 nm, 0.0001% Triton. Potency, µM (top dose mostly 57.1 µM), without a hit: top-dose activity change, negative = inhibition, actives largely listed as inhibitors. hit rate 0.52% among 330,000;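 further: plate controls were no compound for no effect and no enzyme for full effect; nearly all actives have a fitted effect of over 20% in size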
Target sequence (P00811 whole entry, looked up): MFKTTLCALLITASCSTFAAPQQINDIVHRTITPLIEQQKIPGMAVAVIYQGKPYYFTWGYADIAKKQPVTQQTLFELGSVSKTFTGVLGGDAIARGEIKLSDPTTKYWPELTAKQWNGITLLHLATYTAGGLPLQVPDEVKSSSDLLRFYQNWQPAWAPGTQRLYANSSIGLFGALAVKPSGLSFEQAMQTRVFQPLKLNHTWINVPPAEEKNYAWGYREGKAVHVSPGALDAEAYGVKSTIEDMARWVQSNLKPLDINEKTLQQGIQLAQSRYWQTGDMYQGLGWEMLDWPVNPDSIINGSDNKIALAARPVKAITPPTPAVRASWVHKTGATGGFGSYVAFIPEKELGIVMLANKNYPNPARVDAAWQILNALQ
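20 mM phosphate pH 7.0 + 0.01% (detergent screen) or 0.0001% Triton X-100; 5.3 nM AmpC reagent; cpd preinc 15 min RT; nitrocefin (800 uM stock) to start; A480 q20 s × 4 min; Activity was normalised to no-enzyme and no-compound control wells.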
Vaccinia Venus = vaccinia inhibition (Venus reporter); hit rate 0.46% among 330,000; AID 720580; Potency, µM (doses to about 36.5 µM), without a hit: top-dose activity change, negative = inhibition, most hits filed as inhibitors; Vaccinia virus Venus reporter expression, fluorescence; calls by dose curve; tested in A549 cells; further: on the % scale 0 is the no-effect control and ±100 the full control effect; nearly all actives have a fitted effect of over 30% in size
SARS PLpro yeast = inhibitors of SARS-CoV papain-like protease in yeast; hit rate 0.19% among 330,000; Potency, µM (series often up to 32.9 µM), for inactives: top-dose activity, positive = growth rescue, most hits filed as activators; S. cerevisiae expressing SARS-CoV PLpro, growth rescue; AID 485353; calls by dose curve; further: 0% is about no effect; nearly all actives have a fitted effect of over 55% in size
AmpC inh detg = AmpC beta-lactamase inhibition with detergent present; P00811; AmpC hydrolysis of nitrocefin, absorbance 480 nm, 0.01% Triton; Potency, µM (series often up to 114 µM), inactives show top-dose activity change, negative = inhibition, hits mostly inhibitors; hit rate 0.041% among 370,000;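 further: 0% = no-compound wells and -100% = no-enzyme wells; nearly all actives have a fitted effect of over 25% in size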
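20 mM phosphate pH 7.0 + 0.01% (detergent screen) or 0.0001% Triton X-100; 5.3 nM AmpC reagent; cpd preinc 15 min RT; nitrocefin (800 uM stock) to start; A480 q20 s × 4 min; Activity was normalised to no-enzyme and no-compound control wells.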
Starred values were filed as active, the others as inactive; i = inactive; ? = inconclusive; . = no result given. This is a sample that favours compounds with a hit; in the whole collection about 1.3% have one here. Unless noted, the call rests on the fitted dose curve; in most records, active means well fitted curve in the direction sought with a large enough effect; inconclusive means small, poorly fitted or top-dose-only effect, or another doubt; inactive means no such curve, though single readings can be large; an effect the other way counts as inactive or inconclusive. Potency means the concentration at half of the fitted maximal effect.

SMILES | Vaccinia mCherry | AmpC no deterg | Vaccinia Venus | SARS PLpro yeast | AmpC inh detg
O=C(NCc1ccccn1)c1cnn(-c2ncc3c(n2)-c2ccccc2CC3)c1C1CC1 | -14% | . | -9% | . | .
CCN(CC)CCCNc1nc(-c2ccccc2)nc2ccccc12 | i | 3% | ? | 10% | ?
CC1(C)CCC(c2ccc(Cl)cc2)=C(CN2CCN(c3ccc(C(=O)NS(=O)(=O)c4ccc(N[C@H](CCN5CCOCC5)CSc5ccccc5)c(S(=O)(=O)C(F)(F)F)c4)cc3)CC2)C1 | ? | . | 10µM* | . | .
COc1ccc(-c2csc(C(NC(C)=O)c3cccc(F)c3)n2)cn1 (configuration not stated) | i | . | -1% | . | .
O=[N+]([O-])c1ccc(C(O)CN=Cc2ccc(O)cc2O)cc1 (configuration not stated) | -15% | 13µM* | -5% | 0% | -4%
CC(=O)c1cccc(NC(=O)c2c(F)c(F)c(F)c(F)c2F)c1 | . | 4% | 10µM* | -3% | -7%
CCOC(=O)C1CCN(c2ncnc3nc[nH]c23)CC1 | -2% | -17% | -8% | 10% | -7%
CCOc1ccc(S(=O)(=O)N(CC)CC)cc1NS(=O)(=O)c1ccc(F)c(F)c1F | 4µM* | -7% | 4.5µM* | 7% | -16%
CCCC(=O)Nc1c(C(=O)OCC)[nH]c2ccccc12 | -17% | 20µM* | ? | 3% | 5%
CCCn1nc(C(=O)Nc2cc(S(=O)(=O)Nc3ccc(OC)cc3)ccc2O)c2ccccc2c1=O | -10% | 1.6µM* | -14% | 9% | .
COc1ccccc1CNC(=O)C1CCN(c2nn3c(=O)cc(C)nc3s2)CC1 | 0% | . | -12% | . | -6%
Cc1ccc(S(=O)(=O)Nc2cccc(-c3ccc(N4CCCCCC4)nn3)c2)cc1 | . | 0.71µM* | . | -10% | -13%
COc1ccc(OC)c2sc(NC(=O)c3ccc(S(=O)(=O)N4CCOCC4)cc3)nc12 | -14% | 7.1µM* | -14% | 7% | ?
Cc1ncc(-c2ccc(F)cc2)c(C2CCCN(Cc3cccc(O)c3)C2)n1 (configuration not stated) | i | . | -14% | . | .
COc1ccc(CN2C[C@H](Sc3nc4ccccc4[nH]3)C[C@H]2C(=O)N(C)C)c2ccccc12 | -17% | . | -1% | . | .
COCC(=O)Nc1cc(C(=O)N2CCN(C)C(c3ccccc3)C2)c2c(c1)nc(-c1ccncc1)n2C (configuration not stated) | i | . | -19% | . | .
COc1ccc(/C=N/NC(=O)c2ccccc2O)cc1Cn1cc([N+](=O)[O-])cn1 | i | 6.3µM* | 0% | 1% | -5%
CC(C)c1ccc(NC(=O)C(Cc2ccccc2)n2cccc2)cc1 (configuration not stated) | -1% | . | -17% | . | 17%
CCCCOc1ccc(C(=O)C(CN2CCOCC2)c2ccccc2)cc1 (configuration not stated) | 16µM* | 159% | ? | -35% | -21%
O=C(c1ccc(F)cc1)C(CN1CCOCC1)c1ccccc1 (configuration not stated) | 14µM* | -14% | 13µM* | -19% | -10%
COc1ccc(OC)c(CN2CCCC(c3nc(-c4ccncc4)ncc3-c3ccccc3C)C2)c1 (configuration not stated) | -4% | . | -7% | . | .
CCCCCCCCCCOC(=O)Cn1c(COc2ccccc2C)[n+](C)c2ccccc21 | ? | 212% | 28µM* | -15% | -3%
COc1ccccc1C1CN(CCNC(=O)c2cscn2)Cc2ccccc2O1 (configuration not stated) | -11% | . | -5% | . | .
CCN(CC)CCCNc1nc2ccccc2c2[nH]c3ccc(OC)cc3c12 | ? | . | 10µM* | . | .
CCC(C)NC(=O)C(Cc1ccccc1)n1cccc1 (configuration not stated) | -10% | 0.5µM* | -14% | -8% | ?
CCc1ccccc1NC(=O)NC1CCCCC1 | . | 0% | -17% | ? | 5%
COc1ccc(C(=O)C(CN2CCCC2)c2ccccc2)cc1 (configuration not stated) | 11µM* | -10% | ? | -32% | -17%
CCCCCCCCCCOC(=O)Cn1c(COc2ccc(Cl)cc2)[n+](C)c2ccccc21 | ? | 90% | 10µM* | -12% | -15%
CCCCCOC(=O)Cn1c(=O)oc2ccccc21 | -17% | -3% | -2% | 1% | -8%
CCCCCCCCCCOC(=O)Cn1c(COc2ccc(OC)cc2)[n+](C)c2ccccc21 | ? | 119% | 11µM* | -6% | 0%

Source: PubChem BioAssay
